Screening data as filed in PubChem.
Rows were chosen to be rich in hits. Some 1.2% of all compounds tested hit in one or more screens of this group.
TRPV1 potentiator = enhances activation of the human vanilloid receptor TRPV1; 320,000 tested, 0.02% active; Q8NER1; TRPV1-expressing cells, Fluo-8 calcium influx, capsaicin EC20 potentiation; AID 540277; potentiation, % at 8.33 µM; in the data active = potentiation above about 80%; also: 0% is about no effect
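TRPV1-expressing cells were cultured overnight at 35.5C and loaded with Fluo-8 calcium dye for 40 to 90 min at room temperature. After a 10 s baseline, compound was added and calcium influx was read kinetically for 3 min (ex 480/em 520 nm).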
KCNH2 WT inh = inhibitors of human wildtype KCNH2 potassium channel | Q12809 | U2OS, BacMam KCNH2, thallium flux FluxOr; active compounds read low | activity change, % at 1.84 µM | 340,000 tested, 0.37% active;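 active = maximum activity change below -70%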; also: % is scaled to controls: 0 for no effect and ±100 for the full control effect
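U2OS cells transduced with wild-type KCNH2 virus are loaded with FluxOr dye for 45 min, and thallium flux is measured in kinetic reads before and after stimulation buffer. Rate constants are normalized to DMSO controls.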
TRPV1 agonist = agonists of human vanilloid receptor 1 (TRPV1); Q8NER1; TRPV1-expressing cells, Fluo-8 calcium influx, agonist mode; activation, % at 8.33 µM; 320,000 tested, 0.19% active; in the data active = activation above about 80%; also: 0% is about no effect
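Cells expressing TRPV1 were dye-loaded with Fluo-8 and read kinetically: 10 s baseline, 3 min after compound (agonist portion), then 2 min after EC20 capsaicin (allosteric enhancer portion). Calcium-bound dye fluorescence at 480/520 nm.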
KCNH2 3.1 block = inhibitors of human KCNH2 3.1 potassium channel isoform | U2OS KCNH2 3.1, thallium flux FluxOr; active compounds read low | 340,000 tested, 0.95% active | AID 720553 | activity change, % (tested at about 1.8 µM);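 active = maximum activity change below -70%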;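 also: thallium influx rate constant from kinetic fluorescence after stimulation buffer; % is scaled to controls: 0 for no effect and ±100 for the full control effect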
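Thallium flux read-out: FluxOr dye with Red40 quencher in HBSS/HEPES, 45 min at RT. Rate constants from kinetic reads were normalized to positive and negative DMSO controls. Cells: U2OS virally expressing the 3.1 isoform.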
Numbers without * were called inactive; i = inactive; ? = inconclusive; . = no result given.

SMILES	TRPV1 potentiator	KCNH2 WT inh	TRPV1 agonist	KCNH2 3.1 block
O=C(CN1C(=O)CCC1=O)Nc1nc(-c2ccc3ccccc3c2)cs1	-3	-10	-3	-1
COc1cccc(NS(=O)(=O)c2ccc3[nH]cc(C(=O)NC(C)c4ccccc4)c(=O)c3c2)c1 (stereo unspecified)	-8	.	27	.
COc1cc(OC)cc(-c2nnc(NC(=O)c3ccc4c(c3)OCCO4)o2)c1	12	-14	-1	6
COc1ccccc1C(=O)Nc1ccc(C(=O)/C=C/c2cccs2)cc1	-4	65	0	-83*
Cc1cc(NC(=O)CCN2C(=O)C3C4C=CC(C4)C3C2=O)c2ccccc2n1 (stereo unspecified)	-14	-133*	-1	-138*
Cc1ccc(C(=O)C(c2ccccc2)N2Cc3ccccc3C2=N)cc1 (stereo unspecified)	-1	-5	?	-73*
Cc1ccc2nc(SCC(=O)Nc3nonc3N)[nH]c2c1	2	-9	3	8
O=C1OC2(CCCCC2)CC2=C1C1O[C@](c3ccsc3)(Cc3c1ccc1ccccc31)O2	i	.	i	.
Cn1nnc(NC(=O)c2ccc(Br)o2)n1	-5	-19	1	-77*
O=C(Nc1nc2ccsc2c(=O)s1)c1ccc(Cl)cc1	-13	2	24	3
COC(=O)CC(NC(=O)c1cccs1)c1ccc(OC)c(OC)c1 (stereo unspecified)	?	-11	4	8
Cc1ccc(NC(=O)c2nc[nH]c2C(=O)N2CCC(C)CC2)cc1	2	2	16	-134*
COc1ccc(NC(=O)C2CCCCN2S(=O)(=O)c2ccccc2)cc1S(=O)(=O)N1CCOCC1 (stereo unspecified)	.	2	.	-15
